Screens as filed in PubChem BioAssay.
In the library only some 3.5% were active in any assay of this set; here they are far more common.
TRAIL sens C8: sensitizes caspase-8 expressing cells to TRAIL; NB7+C8 cells + TRAIL, ATPlite viability luminescence; 360,000 compounds, 1% hits; inhibition (viability loss, TRAIL sensitization), % at 10 µM;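 active = compounds causing at least 50% loss of cell viability in the single-dose screen, relative to plate controls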
PPC-1+TRAIL kill: compounds killing PPC-1 cancer cells with TRAIL present (potentiator screen, no TRAIL-free arm); 220,000 compounds, 0.41% hits; cell killing (% activity), % at 4 µM or 5 µM; AID 1443; PPC-1 cells + TRAIL, ATPLite viability luminescence;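 active = cell killing above 50% in the first pass at 4 µM, then a duplicate retest at 5 µM averaging 50% or more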
TROY signal inh: blocks TROY-dependent signaling in reporter cells | Q293 LMP1-TROYcd NF-kB luciferase reporter, 4 h | inhibition, % at 10 µM | 360,000 compounds, 0.98% hits | AID 1347056;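 active = compounds whose plate-normalised and pattern-corrected inhibition of the luciferase reporter signal at the single screening dose is 50% or more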
Platelet DG rel: modulates dense granule release in human platelets; human platelet-rich plasma, SFLLRN dense granule ATP release, luminescence; inhibition, %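 (compounds screened at 7.5 µM in platelet-rich plasma)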; 300,000 compounds, 0.22% hits;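 active = mean replicate score, as percent of positive control, at or above 50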
TWEAK-Fn14 inh: inhibitors of TWEAK-Fn14 interaction signaling; AID 1159606; TWEAK-stimulated Fn14 reporter cells, luciferase luminescence, 8 h; 360,000 compounds, 2% hits; inhibition, % at 10 µM; in the data active = inhibition above about 50%
HSP90 inh: blocks HSP90-mediated luciferase refolding in reticulocyte lysate. 290,000 compounds, 0.91% hits. AID 1789. Rabbit reticulocyte lysate, luciferase refolding luminescence, 3 h. inhibition, % at 5.6 µM;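 active = inhibition above the screen-wide mean plus 3 SD, computed separately per campaign, cut at about 16% in these data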;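 note: inhibitors lower the luminescence because luciferase stays unfolded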
Numbers stand for hits; - = inactive; ? = inconclusive; . = no result shown.

SMILES	TRAIL sens C8	PPC-1+TRAIL kill	TROY signal inh	Platelet DG rel	TWEAK-Fn14 inh	HSP90 inh
c1cnc(NCCSSCCNc2ncccn2)nc1	-	.	-	.	-	.
Cc1ccc(OCc2cc(C(=O)N(C)Cc3cc(C4CC4)n[nH]3)no2)cc1C	-	.	-	-	-	-
CC1=NC(C)(C)CC2CCC(O)C12 (centres undefined)	-	.	-	.	-	.
COc1ccccc1CNc1nc(NCc2ccccc2F)c2sccc2n1	-	.	58	.	90	.
Cc1cccc(-c2nnc(NC(=O)c3ccc(Cl)cc3)o2)c1	-	-	-	-	62	-
Cc1cc(OCC(=O)N(C)C2CCCCC2)ccc1Cl	-	-	66	-	-	-
COc1cc(Cl)ccc1OCc1cc(C(=O)N2C[C@]3(C)C[C@H]2CC(C)(C)C3)no1	-	.	-	?	-	-
CCCCOc1ccc(C(=O)N2CCN(c3ncccn3)CC2)cc1	-	.	-	-	-	-
Cc1ccc2c(c1)N(CC(=O)NC1CCCCC1)C(=O)c1cccnc1O2	-	.	-	-	-	-
C=CCn1c(C)cc(C(=O)CN2C(=O)c3ccccc3S2(=O)=O)c1C	82.6	.	87.9	.	104.4	.
O=C(CN1C(=O)c2ccccc2S1(=O)=O)Nc1ncc(Cl)cc1Cl	-	.	55.0	.	74.6	.
O=C(c1cccs1)N1CCN=C1SCc1ccccc1	-	-	-	-	-	-
Cc1cc(Cl)c(S(=O)(=O)NC2CCCC2)cc1OCC(N)=O	-	.	-	-	-	-
Cc1ccc2c(c1)sc1nc(=O)n(-c3ccc(Cl)c(Cl)c3)c(=O)n12	-	-	-	.	55	-
Cc1nc(C)c(-c2csc(Nc3ccc(F)cc3)n2)s1	-	-	-	-	-	-
Cc1cc(C(=O)NCC23CC4CC(CC(C4)C2)C3)c(C)o1	.	-	.	-	.	-
Cc1nc2ccccc2n1/N=C/c1ccc([N+](=O)[O-])s1	-	-	-	-	70	-
Cc1ccc(C)c(Oc2cc(NC(=O)CCCn3nc(C)c([N+](=O)[O-])c3C)cc([N+](=O)[O-])c2)c1	-	-	-	-	73	-
Cc1nn(Cc2cccc(F)c2)c(C)c1NC(=O)c1ccc(COc2ccccc2Cl)cc1	-	-	-	-	70	-
CCOC(=O)c1sc2nc(-c3cccnc3)ccc2c1N	59	-	-	-	-	-
CC(Sc1nnc(-c2ccco2)n1C)C(=O)Nc1nccs1 (centres undefined)	-	.	-	-	-	.
O=C(Nc1ccc(Br)cc1)c1cnc[nH]1	-	.	-	-	-	-
Cc1cc(N2CCC(C(=O)NCC3CC3)CC2)nc(-c2ccccc2)n1	-	-	-	-	78	-
CCN(CC)CCNS(=O)(=O)c1ccc2c3c(cccc13)C(=O)N2	-	.	-	-	-	-
COc1ccc(-n2nc(C(=O)NCC(=O)N3CCN(C)CC3)c3ccccc3c2=O)cc1OC	-	-	-	-	-	-
SMILES	TRAIL sens C8	PPC-1+TRAIL kill	TROY signal inh	Platelet DG rel	TWEAK-Fn14 inh	HSP90 inh
CC(C)c1ccc2oc3nc(N)c(C(=O)O)cc3c(=O)c2c1	.	83	.	-	.	-
Cc1ccc(C(=O)Nc2ccccc2C(=O)O)cc1S(=O)(=O)Nc1ccc(Br)cc1	-	.	51	-	-	.
CCOC(=O)N1CCC(Nc2c(-c3ccc(C)cc3)c(=O)c2=O)CC1	60	-	-	-	-	-
COc1cccc(C(C)(O)c2nc(-c3cc(F)cc(F)c3)cs2)c1 (centres undefined)	-	.	-	.	54	.
Nc1c(N(CCC2=CCCCC2)C(=O)COc2ccc(F)cc2Cl)c(=O)[nH]c(=O)n1Cc1ccccc1	88	.	-	.	-	.
COCCn1c(=O)[nH]c2cc(C(=O)Nc3cc(C)cc(C)c3)ccc2c1=O	-	.	-	-	-	-
Cc1cc(C)n(-c2nc(Nc3ccccc3C(F)(F)F)nc(-n3nc(C)cc3C)n2)n1	57	-	79	-	81	-
CCN(CC)c1ccc(NC(=O)Nc2ccccc2)cc1	59	.	-	-	-	-
COc1cc2c(cc1NC(=O)CN1C(=O)NC3(CCc4ccccc43)C1=O)oc1ccccc12 (centres undefined)	-	-	-	-	62	-
COc1cccc(/C=N/Nc2ccnc(=O)[nH]2)c1O	48	.	-	?	-	-
Clc1cccc(Nc2ncnc3ccc(Br)cc23)c1	-	-	-	-	63.1	-
CCCCN1C(=O)C(CC(=O)NC2CC2)CC(C(=O)N(C(C)C)C(C)C)=C1C (centres undefined)	-	.	-	.	-	.
COC(=O)c1cc(=O)n(CCc2ccc(OC)c(OC)c2)c(=Nc2ccc(F)c(Cl)c2)s1	-	-	-	-	60	-
COc1ccc(NC(=O)CN(C)C(=O)c2cccc(S(=O)(=O)N3CCN(Cc4ccccc4)CC3)c2)cc1	-	.	-	-	-	-
Cc1cccc(Nc2ncnc3ccc(Br)cc23)c1	-	-	-	-	62.1	-
O=C(C(=O)N1CCN(C(=O)OCc2ccccc2)CC1)c1cccs1	-	.	.	.	.	.
O=C(/C=N/NC(=O)c1ccc(Cl)cc1Cl)c1ccccc1	-	-	-	-	-	-
Cc1cc(C)cc(N2C(N)=NC(N)=NC2c2cccc(Cl)c2)c1 (centres undefined)	69	.	-	-	-	-
O=C(CN1C(=O)c2ccccc2S1(=O)=O)c1ccccc1	-	-	76.5	.	100.4	-
CC(C)[C@@H]1CC[C@@H](C)C[C@H]1OC(=O)C[n+]1cc(-c2ccc(Cl)cc2)n2c1CCCCC2	-	-	-	-	64	-
Cc1ccccc1-c1cnc(C(O)c2c(C)cccc2C)[nH]1 (centres undefined)	-	.	-	.	-	.
CCCC(=O)Nc1ccc(S(=O)(=O)Nc2cc(C)nc(C)n2)cc1	-	-	-	-	-	-
NC(=S)n1[nH]c(-c2ccc([N+](=O)[O-])cc2)c(N=Nc2ccccc2[N+](=O)[O-])c1=O	-	-	-	.	-	-
CCCc1cc(NCCCN2CCOCC2)n2c(nc3ccccc32)c1C#N	-	-	.	-	82	-
Oc1cccc2ccc(/C=C/c3c(F)cccc3Cl)nc12	-	-	-	-	-	-
CC(C)(C)c1nnc(SCC(=O)Nc2ccc(N3CCCCC3)cc2)n1N	-	.	-	.	-	.
CC1CC(CN)CC(CO)C1 (centres undefined)	-	-	-	-	53	-
Cc1ccc(S(=O)(=O)N2C[C@H]3[C@H]4C(=O)N(C5CCCCC5)C(=O)[C@H]4CC(=O)[C@H]3[C@@H]2c2cccc3ccccc23)cc1	60	.	-	.	-	.
O=C(Nc1cccc(S(=O)(=O)Nc2ccc(Cl)cc2)c1)c1ccc(Cl)nc1	-	-	53	-	80	-
NC(=S)n1[nH]c(-c2ccc([N+](=O)[O-])cc2)c(N=Nc2cccc([N+](=O)[O-])c2)c1=O	53	-	64	-	71	-
